# Source: PubChem BioAssay (NCI)
# About 83,000 compounds went through this panel and 20% of them were active in at least one assay; those are over-represented in the sample as a whole.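 For each line, cells grew in 96-well plates with the test compound present at a single concentration for 48 hours.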 A number with no mark means an inactive call. Calls of active or inactive are those of the source. How the source made its calls: active means growth percent below 10; inactive means the rest.
# System: SK-MEL-28 melanoma
# Test: NCI-60 one-dose screen, 48 h (100 = growth as untreated, 0 = no growth, -100 = all killed)
# Conditions: 10 µM unless noted
row,SMILES,growth
1,O=C(COc1cccc(/C=C2\Oc3ccccc3C2=O)c1)c1ccc([N+](=O)[O-])cc1,135%
2,CC[C@]12C=CCN3CC[C@@]4(c5ccc(OC)cc5N(C)[C@H]4[C@@](O)(C(=O)OC)[C@@H]1OC(=O)CCC(=O)N[C@H](Cc1c[nH]c4ccccc14)C(=O)OC)[C@@H]32,-49.6% [100 µM] (active)
3,C=C(C)[C@@H]1CC[C@]2(C(N)=O)CC[C@]3(C)[C@H](CC[C@@H]4[C@@]5(C)C/C(=C/c6cccnc6)[C@H](O)C(C)(C)[C@@H]5CC[C@]43C)[C@@H]12,26.5% [100 µM]
4,CSc1nc2sc3cc(Cl)c(Cl)cc3n2c(=N)c1C#N,108%
5,COc1ccc(/C=C2\N=C(Nc3ccccc3)N(NC(=O)c3ccccn3)C2=O)cc1,102%
6,O=C(NCCCNC(=O)OCc1ccc2cccc(O)c2n1)OCc1ccc2cccc(O)c2n1,64.3%
7,COc1cc(C(=O)/C=C/c2c(-c3ccc(F)cc3)nc3sccn23)cc(OC)c1OC,52.2%
8,CCCCCCCCCCCCNC(=S)N/N=C/c1ccccc1O,93.3%
9,CCCc1cc2cc(-n3nc(C)c4c3CC(C)(C)CC4=O)cc(NC3CCSCC3)c2c(=O)[nH]1,68.6%
10,COc1ccc(-c2cc(-c3ccc(OC)c(OC)c3)nc(SCCCCCC(=O)NO)n2)cc1,35.5%
11,CCC(C)[C@H](NC(=O)NC(=O)NC(=O)CI)C(=O)OC (some centres not stated),87.7%
12,CCN(CC)c1ccc(/C=C/c2ccc3cc(C)ccc3[n+]2CC)cc1,2.66% (active)
13,N/C(=N\c1nc2ccccc2[nH]1)NC(=O)Cc1cccc2ccccc12,86.9%
14,CC1(C)CC[C@]2(C(N)=O)CC[C@]3(C)C(=CC[C@@H]4[C@@]5(C)C/C(=C/c6ccncc6)C(=O)C(C)(C)[C@@H]5CC[C@]43C)[C@@H]2C1,-64.7% [100 µM] (active)
15,Cc1ccc(C2=C/C(=C/c3ccc(Br)cc3)C(=O)N2CCc2ccc(S(N)(=O)=O)cc2)cc1,104%
16,Cc1ccc(NCCN2CCCCC2)c2c(=O)c3ccccc3sc12,11%
17,CC1(C)CC(=O)c2c(ccc(C(=O)C[C@@H](N)CO)c2N)O1,17%
18,CCCCC1COc2cccc3c2N1C=C/C3=C\C(=O)n1ccc2ccccc21 (configuration not stated),92.5%
19,CC(C)CSc1ncnc2nc[nH]c12,101%

row,SMILES,growth
1,CC1(C)CC[C@]2(C(=O)O)CC[C@]3(C)C(=CC[C@@H]4[C@@]5(C)C/C(=C/c6cccnc6)[C@H](O)C(C)(C)[C@@H]5CC[C@]43C)[C@@H]2C1,-35.3% [100 µM] (active)
2,COc1ccc(C=C2c3ccccc3-c3ccccc32)cc1,64.9%
3,C#C[C@]1(O)CC[C@H]2[C@@H]3CC=C4c5nc(Nc6ccc(OC)cc6OC)sc5CC[C@]4(C)[C@H]3CC[C@@]21C,-49.1% (active)
4,CCOC(=O)c1nn(C2CCCCO2)c2ccc(NC(=O)CSc3nc4ccccc4c(=O)[nH]3)cc12 (configuration not stated),105%
5,O=c1[nH]cnc2c1ccn2C1OC(CO)C(O)C1O (configuration not stated),91.2%
6,CCOC(=O)C(=Cc1ccccc1[N+](=O)[O-])C(=O)OCC,33.7%
7,Cc1cc(C)c(S(=O)(=O)/N=c2/n(-c3ccccc3)nc3n2CCN3C2=NCCN2)c(C)c1,82.3%
8,COC(=O)c1cc2c(=O)[nH]cc3c2c(n1)CCC3,105%
9,Cn1cc(-c2noc(C(=O)c3cn(C)c4ncccc34)n2)c2ccccc21,100%
10,O=c1cc(-c2ccccc2)oc2cc(OCc3cn(Cc4ccc(F)cc4)nn3)cc(O)c12,93.6% [100 µM]
11,Cc1ccc(Cn2c(O)c(N=NC(=O)c3ccc(S(N)(=O)=O)cc3)c3ccccc32)cc1,106%
12,CC[C@]12C=CCN3CC[C@@]4(c5ccc(OC)cc5N(C)[C@H]4[C@@](O)(C(=O)OC)[C@@H]1OC(=O)CCC(=O)O[C@H]1CC[C@H]4[C@@H]5CCC6=CC(=O)CC[C@@H]6[C@H]5CC[C@]14C)[C@@H]32,-7.77% [100 µM] (active)
13,CCC(Br)(CC)C(=O)c1ccc(OCC(=O)O)c(Cl)c1Cl,111%
14,Oc1c(CNCCNCc2cc(Cl)cc(Cc3ccccc3)c2O)cc(Cl)cc1Cc1ccccc1,19.5%
15,CCc1ccc(-c2ccc(COc3ccc(CC4SC(=O)NC4=O)cc3)cc2)cc1 (configuration not stated),85%
16,Cn1cc(-c2noc(-c3cn(C)c4ncc(F)cc34)n2)c2ccccc21,94.1%
17,Clc1ccc2nc(-c3ccc(-c4ccc(/C=N/NC5=NCCN5)cc4)s3)cn2c1,99.5%
18,CC(C)CCSc1nc(N)nc2nc[nH]c12,121%
